{"source": "PubChem BioAssay (EPA / NIEHS)", "note": "Active and inactive are the calls of the source. How the source made its calls: active means hit-call score of the fitted dose curve at least 0.9, where 1 is the maximum; inactive means score below 0.9."}
{"read-out": "Nuclear factor NF-kappa-B p105 subunit (Homo sapiens) (UniProt P19838)", "assay": "LTEA_HepaRG_NFKB1: Life Technologies and Expression Analysis (LTEA) Assay for Nuclear Factor Kappa B Subunit 1 (NFKB1) using HepaRG (AID 2283521);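 on outcome: TaqMan qRT-PCR transcript normalised to ACTB GAPDH and POLR2A housekeeping genes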", "conditions": "mRNA level, 48 h; actives raise or lower the signal", "method": "LTEA_HepaRG is a cell based, multiplexed-readout assay that uses HepaRG, a human liver cell line, with measurements taken at 48 hours after chemical dosing on a 96-well plate.LTEA_HepaRG_NFKB1 is one of 102 assay component(s) measured in the LTEA HepaRG cell culture assay. It is a marker of Cell proliferation, survival, death.Data from the assay component LTEA_HepaRG_NFKB1 was analyzed into 1 endpoint. This assay endpoint, LTEA_HepaRG_NFKB1, was analyzed with bidirectional fitting relative to DMSO as the negative control and baseline of activity. Using a type of inducible reporter, measures of mRNA induction for gain or loss-of-signal activity can be used to understand regulation of transcription factor activity. To generalize the intended target to other relatable targets, this assay endpoint is annotated to the dna binding intended target family, where the subfamily is NF-kappa B.\nA total of 1060 chemcials from the ToxCast library were tested in eight-point concentration-response experiments. Cell culture and cytotoxicity assays were conducted at Thermo Fisher Scientific's Custom Services facility (Madison, WI). A single lot of human HepaRG cells (Thermo Fisher Scientific, Frederick, MD) was used for the cell culture experiments. 96-well format collagen type I coated plates of human HepaRG cells were prepared using established methods. Briefly, cryopreserved HepaRG cells were thawed, plated at a density of approximately 100,000 cells/well in HepaRG Thaw, Plate, and General Purpose media (HPRG770, Thermo Fisher Scientific), and incubated for 48 hours. 0.5% DMSO was selected as vehicle control to balance the requisite need of DMSO in HepaRG cultures to maintain differentiation (for example, baseline metabolism, proportions of hepatocytes vs. cholangiocytes), while enabling further hepatic receptor pathway activation (for example, PXR and CAR) in response to chemical exposure. 48 hours after plating, the culture medium was replaced with HepaRG Serum-Free Incudtion Media. Cells were exposed to each test chemical in duplicate and maintained in CO2 incubators for another 48 hours. Chemical plates were thawed to room temperature and 200x concentrations of treatment groups were prepared. 8-point conentration-reponse curves were made with the highest exposure at 100 uM, followed by half-log dilutions, all in 0.5% DMSO. Each test plate contained variouse controls, induction positive controls (1mM phenobarbital), cytotoxicity positive controls ([…] aflatoxin B1), vehicle controls (0.5% DMSO), and total lysis controls (0.5% DMSO). Cell morphology images were taken using an Essen IncuCyte FLR automated microscope, with six 96-well plates imaged in about 24 minutes. Images were captured and exported and JPEG files. Spent culture media was transfered to black-well plates for the LDH assay, and remaining media was sorted at -80 C for later use. Cells were treated with RLT buffer and frozen until shipped for gene expression analysis. Total RNA was isolated from the cell suspension in 75 uL of Buffer RLT (Qiagen, Germantown, MD 20874) by Quintiles/Expression Analysis (Durham, NC) using a custom isolation procedure. Total RNA from each plate well was transferred to a preamplification plate. Fluidigm's 96.96 Dynamic ArrayTM (Fluidigm, Amsterdam, the Netherlands) technology was used for gene expression analyses by quantitative reverse transcription polymerase chain reaction (qRT-PCR, performed by Quintiles/Expression Analysis, Durham, NC)89. Standard TaqManTM Assays (Applied Biosystems/ThermoFisher Scientific, Foster City, CA) were used to assess the expression of 93 genes selected based on their selectivity and sensitivity to important hepatic receptors known to be modulated by environmental chemicals; importance in human hepatocyte functionality; and hepatotoxicity. […]"}
{"smiles": "Nc1ccc(Nc2ccccc2)cc1", "outcome": "inactive"}
{"smiles": "CC(C)CCCCCCCOC(=O)CCCCC(=O)OCCCCCCCC(C)C", "outcome": "inactive"}
{"smiles": "O=C(OC[C@H]1O[C@@H](OC(=O)c2cc(O)c(O)c(OC(=O)c3cc(O)c(O)c(O)c3)c2)[C@H](OC(=O)c2cc(O)c(O)c(OC(=O)c3cc(O)c(O)c(O)c3)c2)[C@@H](OC(=O)c2cc(O)c(O)c(OC(=O)c3cc(O)c(O)c(O)c3)c2)[C@@H]1OC(=O)c1cc(O)c(O)c(OC(=O)c2cc(O)c(O)c(O)c2)c1)c1cc(O)c(O)c(OC(=O)c2cc(O)c(O)c(O)c2)c1", "AC50": "8.67 µM (active)"}
{"smiles": "COCCOc1cc2cc(C(=O)NC3CCN(C(C)C)CC3)n(CC(=O)Nc3ccc(Cl)cn3)c2cn1", "outcome": "inactive"}
{"smiles": "CCNc1ccccc1", "outcome": "inactive"}
{"smiles": "CC(O)CN(CCN(CC(C)O)CC(C)O)CC(C)O", "note": "(stereo not given)", "outcome": "inactive"}
{"smiles": "O=C(NS(=O)(=O)/C=C/c1ccccc1)c1ccc(F)cc1Cl", "outcome": "inactive"}
{"smiles": "O=C(O)c1cccc(N(Cc2cccnc2)c2ccc(OC(F)F)c(OC(F)F)c2)c1", "AC50": "0.576 µM (active)"}
{"smiles": "CN(C)c1ccc(Cc2ccc(N(C)C)cc2)cc1", "outcome": "inactive"}
{"smiles": "O=C1CCCCCN1", "outcome": "inactive"}
{"smiles": "COc1ccc(/C=C/S(=O)(=O)NC(=O)c2ccc(C)cc2Cl)cc1", "outcome": "inactive"}
{"smiles": "CC(C)=CCC/C(C)=C/CO", "outcome": "inactive"}
{"smiles": "CC(C)(O)c1coc(S(=O)(=O)NC(=O)Nc2c3c(cc4c2CCC4)CCC3)c1", "outcome": "inactive"}
{"smiles": "CC(C)CC(C)(O)C#CC(C)(O)CC(C)C", "note": "(stereo not given)", "outcome": "inactive"}
{"smiles": "O=C(O)c1cc(N=Nc2ccc(S(=O)(=O)Nc3ccccn3)cc2)ccc1O", "outcome": "inactive"}
{"smiles": "CCOCCO", "outcome": "inactive"}
{"smiles": "Clc1nc(Cl)c(Cl)c(Cl)c1Cl", "outcome": "inactive"}
{"smiles": "O=c1n(CC2CO2)c(=O)n(CC2CO2)c(=O)n1CC1CO1", "note": "(stereo not given)", "outcome": "inactive"}
{"smiles": "CCOCCOCCOCCO", "outcome": "inactive"}
{"smiles": "COC(=O)c1ccccc1O", "outcome": "inactive"}
{"smiles": "CCCCCCCCCCCCc1ccccc1", "outcome": "inactive"}
{"smiles": "COc1ccc(-n2nc(C(F)F)cc2-c2ccc(S(C)=O)cc2)cc1", "note": "(stereo not given)", "outcome": "inactive"}
{"smiles": "CC[C@H](C)C(=O)O[C@H]1C[C@@H](C)C=C2C=C[C@H](C)[C@H](CC[C@@H]3C[C@@H](O)CC(=O)O3)[C@H]21", "outcome": "inactive"}
{"smiles": "O=C(CCCCCCCCc1cccnc1)N1CCC(C=C(c2ccccc2)c2ccccc2)CC1", "AC50": "31.4 µM (active)"}
{"smiles": "O=C1CCC(N2C(=O)c3ccccc3C2=O)C(=O)N1", "note": "(stereo not given)", "outcome": "inactive"}
{"smiles": "CCn1nc(Cc2ccccc2)cc1C1CCN(C[C@H]2C[C@H](N(C)[C@@H](C(=O)O)C(C)C)C[C@@H]2c2cccc(F)c2)CC1", "outcome": "inactive"}
{"smiles": "COC(=O)c1c(Cl)c(Cl)c(C(=O)OC)c(Cl)c1Cl", "outcome": "inactive"}
{"smiles": "C=CC(=C)CCC=C(C)C", "outcome": "inactive"}
{"smiles": "O=C(O)c1cccc(Oc2ccccc2)c1", "outcome": "inactive"}
{"smiles": "CCCCCCCCCCCCCCCO", "outcome": "inactive"}
{"smiles": "CCc1cc(SCc2sc(-c3ccc(C(F)(F)F)cc3)nc2CN2CCN(c3ccc(OC)cc3)CC2)ccc1OCC(=O)O", "AC50": "91 µM (active)"}
{"smiles": "Cc1ccc(O)cc1", "outcome": "inactive"}
{"smiles": "CCOC(=O)COc1ccc2c(c1)CC(NCC(O)c1cccc(Cl)c1)CC2", "note": "(stereo not given)", "outcome": "inactive"}
{"smiles": "CC(C)c1cccc(C(C)C)c1N1C(=O)c2ccc(O)cc2C1=O", "outcome": "inactive"}
{"smiles": "Fc1ccccc1[C@@H](F)COC1CCC(Nc2ncnc3[nH]ncc23)CC1", "note": "(stereo not given in full)", "outcome": "inactive"}
{"smiles": "CCOC(=O)CC(CC(=O)OCC)(OC(C)=O)C(=O)OCC", "outcome": "inactive"}
{"smiles": "CNCc1ccc(NC(=O)c2c[nH]c3c2C(=O)CCC3)cc1", "outcome": "inactive"}
{"smiles": "CC(C)=CCCC(C)CCO", "note": "(stereo not given)", "outcome": "inactive"}
{"smiles": "C=CCCCCCCCCC(=O)O", "outcome": "inactive"}
{"smiles": "Nc1nc2ncc(CNc3ccc(C(=O)N[C@@H](CCC(=O)O)C(=O)O)cc3)nc2c(=O)[nH]1", "outcome": "inactive"}
